In all, about 5,500 compounds went through this assay and about 2,000 (36%) were called active. Roughly 18% stayed inconclusive and do not appear here. This is one part of the list. Values without a mark were called inactive. No stated cut-off is given here; in the data, active means normalized growth mostly below about 0.91 (no sharp cut-off); inconclusive means no clear call, values can overlap the other calls; inactive means mostly above about 0.92.
Experiment: chemical genetic growth profiling, strain panel (AID 1159580);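 further: tested at 20 µM; growth read once vehicle control cultures reached saturation at 30 °C; 1 = growth at the plate median or of vehicle wells; lower values mean less growth of the strain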
Conditions: S. cerevisiae deletion strains, growth OD

C=CCCCCCCCCCCCC(O)CC(O)CO (centres undefined)
normalized growth (locus YAL013W, strain DEP1, active compounds read low): 0.952 | normalized growth (locus YAL021C, strain ccr4, active compounds read low): 0.987 | normalized growth (locus YAL026C, strain drs2, active compounds read low): 1.01 | normalized growth (locus YAL030W, strain snc1, active compounds read low): 1 | normalized growth (locus YBL061C, strain skt5, active compounds read low): 1 | normalized growth (locus YBR009C, strain hhf1, active compounds read low): 1 | normalized growth (locus YBR021W, strain FUR4, active compounds read low): 0.751 (active) | normalized growth (locus YBR023C, strain chs3, active compounds read low): 1 | normalized growth (locus YBR171W, strain sec66, active compounds read low): 0.986 | normalized growth (locus YBR229C, strain ROT2, active compounds read low): 0.974 | normalized growth (locus YBR231C, strain swc5, active compounds read low): 0.997 | normalized growth (locus YBR279W, strain paf1, active compounds read low): 0.981 | normalized growth (locus YCL011C, strain gbp2, active compounds read low): 0.992 | normalized growth (locus YCL016C, strain dcc1, active compounds read low): 0.987 | normalized growth (locus YCL029C, strain bik1, active compounds read low): 0.968 | normalized growth (locus YCL061C, strain MRC1, active compounds read low): 0.985 | normalized growth (locus YCL069W, strain vba3, active compounds read low): 0.991 | normalized growth (locus YCR088W, strain abp1, active compounds read low): 0.99 | normalized growth (locus YDL005C, strain med2, active compounds read low): 0.987 | normalized growth (locus YDL035C, strain GPR1, active compounds read low): 0.822 (active) | normalized growth (locus YDL040C, strain nat1, active compounds read low): 0.998 | normalized growth (locus YDL074C, strain BRE1, active compounds read low): 0.82 | normalized growth (locus YDL101C, strain DUN1, active compounds read low): 0.949 | normalized growth (locus YDL134C, strain PPH21, active compounds read low): 0.951 | normalized growth (locus YDL185W, strain tfp1, active compounds read low): 0.989 | normalized growth (locus YDL192W, strain arf1, active compounds read low): 0.921 | normalized growth (locus YDR001C, strain nth1, active compounds read low): 0.987 | normalized growth (locus YDR069C, strain doa4, active compounds read low): 1.01 | normalized growth (locus YDR101C, strain arx1, active compounds read low): 0.899 (active) | normalized growth (locus YDR137W, strain rgp1, active compounds read low): 1.01 | normalized growth (locus YDR150W, strain NUM1, active compounds read low): 0.992 | normalized growth (locus YDR159W, strain sac3, active compounds read low): 0.99 | normalized growth (locus YDR162C, strain NBP2, active compounds read low): 0.948 | normalized growth (locus YDR195W, strain ref2): 1.01 | normalized growth (locus YDR297W, strain sur2, active compounds read low): 0.996 | normalized growth (locus YDR318W, strain mcm21, active compounds read low): 0.872 (active) | normalized growth (locus YDR334W, strain swr1, active compounds read low): 1 | normalized growth (locus YDR335W, strain msn5, active compounds read low): 0.998 | normalized growth (locus YDR388W, active compounds read low): 0.98 | normalized growth (locus YDR392W, strain spt3, active compounds read low): 0.918 | normalized growth (locus YDR502C, strain sam2, active compounds read low): 0.912 (active) | normalized growth (locus YEL003W, strain gim4, active compounds read low): 0.993 | normalized growth (locus YEL037C, strain rad23, active compounds read low): 1.01 | normalized growth (locus YEL061C, strain CIN8 (second series), active compounds read low): 0.994 | normalized growth (locus YEL061C, strain CIN8, active compounds read low): 0.962 | normalized growth (locus YER015W, strain faa2, active compounds read low): 0.99 | normalized growth (locus YER016W, strain bim1, active compounds read low): 0.997 | normalized growth (locus YER110C, active compounds read low): 0.969 | normalized growth (locus YER111C, strain swi4, active compounds read low): 0.991 | normalized growth (locus YER155C, strain BEM2 (second series), active compounds read low): 0.986 | normalized growth (locus YER155C, strain BEM2, active compounds read low): 0.97 | normalized growth (locus YER167W, strain BCK2, active compounds read low): 0.872 (active) | normalized growth (locus YFR010W, strain ubp6, active compounds read low): 1 | normalized growth (locus YGL078C, strain dbp3, active compounds read low): 0.967 | normalized growth (locus YGL086W, strain mad1, active compounds read low): 0.875 (active) | normalized growth (locus YGL167C, strain pmr1, active compounds read low): 0.998 | normalized growth (locus YGL173C, strain kem1, active compounds read low): 0.996 | normalized growth (locus YGL227W, strain vid30, active compounds read low): 0.981 | normalized growth (locus YGL240W, strain doc1, active compounds read low): 0.993 | normalized growth (locus YGL248W, strain PDE1, active compounds read low): 0.927 | normalized growth (locus YGL253W, strain hxk2, active compounds read low): 1 | normalized growth (locus YGR078C, strain PAC10, active compounds read low): 0.832 (active) | normalized growth (locus YGR135W, strain pre9, active compounds read low): 0.887 (active) | normalized growth (locus YGR229C, strain SMI1, active compounds read low): 0.947 | normalized growth (locus YGR252W, strain gcn5, active compounds read low): 0.785 | normalized growth (locus YHR013C, strain ard1, active compounds read low): 0.966 | normalized growth (locus YHR027C, strain rpn1, active compounds read low): 0.995 | normalized growth (locus YHR030C, strain SLT2, active compounds read low): 0.974 | normalized growth (locus YHR079C, strain IRE1 (second series), active compounds read low): 0.883 (active) | normalized growth (locus YHR094C, strain hxt1, active compounds read low): 0.985 | normalized growth (locus YHR129C, strain ARP1, active compounds read low): 0.903 (active) | normalized growth (locus YHR142W, strain chs7, active compounds read low): 1.01 | normalized growth (locus YHR200W, strain rpn10, active compounds read low): 0.961 | normalized growth (locus YIL066C, strain RNR3, active compounds read low): 0.784 (active) | normalized growth (locus YIL073C, strain SPO22, active compounds read low): 0.992 | normalized growth (locus YIL125W, strain kgd1, active compounds read low): 0.977 | normalized growth (locus YIR030C, strain dcg1, active compounds read low): 0.942 | normalized growth (locus YJL092W, strain hpr5, active compounds read low): 0.992 | normalized growth (locus YJL095W, strain BCK1 (second series), active compounds read low): 0.99 | normalized growth (locus YJL095W, strain BCK1, active compounds read low): 0.937 | normalized growth (locus YJL115W, strain asf1, active compounds read low): 0.993 | normalized growth (locus YJL129C, strain trk1, active compounds read low): 0.985 | normalized growth (locus YJL134W, strain LCB3, active compounds read low): 0.995 | normalized growth (locus YJL154C, strain vps35, active compounds read low): 0.987 | normalized growth (locus YJL164C, strain tpk1, active compounds read low): 0.997 | normalized growth (locus YJL166W, strain qcr8, active compounds read low): 0.99 | normalized growth (locus YJL168C, strain set2, active compounds read low): 0.974 | normalized growth (locus YJL187C, strain SWE1 (second series), active compounds read low): 0.913 | normalized growth (locus YJL187C, strain SWE1, active compounds read low): 0.996

From PubChem BioAssay AID1159580 (chemical genetic matrix, 2015)
